An excerpt weighted towards active compounds, which were near 9.3% of everything screened.
HCV inhibitor: qHTS Assay for Inhibitors of Hepatitis C Virus (HCV); Huh7.5.1 HCVcc-Cre infection, luciferase reporter, 44 h; Potency, µM (series often up to 41.8 µM), inactives show at the highest dose activity change, negative = inhibition, actives largely listed as inhibitors; hit rate 3.4% among 340,000; further: potency means the concentration at half of the fitted maximal effect
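After 44 h co-culture of compound, cells and HCVcc-Cre (~0.5 moi), substrate is added for 15 min at room temperature and luciferase measured over 15 sec. Cells were seeded at 1,000/well and pre-cultured 4 h.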
FMDV inh: High Throughput Screening for Foot and Mouth Disease Virus Antivirals; FMDV antiviral cell-based qHTS; Potency, µM (top dose mostly 57.9 µM), inactives show at the highest dose activity change, negative = inhibition, actives largely listed as inhibitors; hit rate 1.2% among 410,000; calls by dose curve; tested in HEK293T cells; further: read-out not given here; potency means the concentration at half of the fitted maximal effect; nearly all actives have a fitted effect of over 45% in size
HCMV antiviral: qHTS Assay for inhibitors of the human cytomegalovirus (HCMV); AID 1259415, 2018; activity change, negative = inhibition, % at 57.5 µM; HFF cells, HCMV-luciferase reporter, 72 h; stronger effect = lower value; hit rate 4.5% among 410,000; in the data active means activity change below about -60%; inconclusive means no clear call, values can overlap the other calls; inactive means above about -39%
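HFF cells seeded 16 h at 37C, treated with compounds, infected with luciferase-reporter HCMV at MOI 1 PFU/cell; luciferase read at 72 h post infection, normalized to buffer-only and Salinomycin controls.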
Sm TGR block: qHTS Assay for the Inhibitors of Schistosoma Mansoni Peroxiredoxins; Schistosoma mansoni thioredoxin glutathione reductase (TGR), Q962Y6; purified TGR, DTNB reduction, TNB absorbance 405 nm; Potency, µM (doses to about 114 µM), inactives show at the top dose activity change, negative = inhibition, hits mostly inhibitors; hit rate 3% among 360,000; AID 485364, 2010; further: potency means the concentration at half of the fitted maximal effect; nearly all actives have a fitted effect of over 60% in size
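TGR 20 nM + NADPH 100 uM (dispensed conc.), cpd preinc 15 min RT; start with NADPH (500 uM addition) then DTNB (15 mM addition). Kinetic TNB absorbance, 405 nm filter. Four-parameter Hill fit across titration.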
VACV mCherry inh: qHTS for Stage-Specific Inhibitors of Vaccinia Orthopoxvirus: mCherry Reporter Primary qHTS; Vaccinia virus mCherry reporter infection, fluorescence; Potency, µM (series often up to 36.5 µM), for the others: at the top dose activity change, negative = inhibition, actives largely listed as inhibitors; AID 720579, 2013; hit rate 0.63% among 310,000; calls by dose curve; tested in A549 cells; further: potency means the concentration at half of the fitted maximal effect; nearly all actives have a fitted effect of over 35% in size
VACV Venus inh: qHTS for Stage-Specific Inhibitors of Vaccinia Orthopoxvirus: Venus Reporter Primary qHTS. Potency, µM (highest dose often 36.5 µM), for inactives: top-dose activity change, negative = inhibition, most hits filed as inhibitors. Vaccinia virus Venus reporter expression, fluorescence. AID 720580, 2013. hit rate 0.46% among 330,000; calls by dose curve; tested in A549 cells; further: potency means the concentration at half of the fitted maximal effect; nearly all actives have a fitted effect of over 30% in size
* = called active by the depositor; i = inactive; ? = inconclusive; · = no result given; ! = not confirmed by another sample; [ ] = dose if it differs, or a comment. Unless noted, the call rests on the fitted dose curve; in most records, active means well fitted curve in the direction sought with a large enough effect; inconclusive means small, poorly fitted or top-dose-only effect, or another doubt; inactive means no such curve, though single readings can be large; an effect the other way counts as inactive or inconclusive. On the % scale 0 is the no-effect control and ±100 the full control effect.

SMILES | HCV inhibitor | FMDV inh | HCMV antiviral | Sm TGR block | VACV mCherry inh | VACV Venus inh
COc1cccc(C(O)c2nc(/C=C/c3ccc(C(F)(F)F)cc3)cs2)c1 (stereo not given) | · | -21% | -62* | · | 1% | -2%
CC(c1nc2ccccc2n1Cc1ccccc1)N1CCCCC1 (stereo not given) | 10% | ? | -67* | -5% | i | 0%
O=C(Nc1ccon1)c1ccc(N2CCCCC2)c([N+](=O)[O-])c1 | -22% | -3% | 2 | -5% | · | ·
CCOC(=O)c1c(-c2ccc(F)cc2)csc1NC(=O)C1CC=CCC1C(=O)O (stereo not given) | 12% | 11% | 35 | · | i | -17%
FC(F)(F)c1cc(-c2ccc3c(c2)OCO3)nc(NCc2ccco2)n1 | 6.3µM* | -9% | 26 | -11% | · | ·
COc1ccc(OC)c(NC(=O)CCn2c(=S)[nH]c3ccccc3c2=O)c1 | -1% | 2% | ? | 6% | -1% | -14%
CCC(OC(=O)C(C)N1C(=O)C(=O)c2ccccc21)C(=O)Nc1ccccc1OC (stereo not given) | -17% | -4% | 8 | 2% | -29% | -3%
COc1ccc(F)c(CN2CCC(n3nccc3NC(=O)CCCc3ccccc3)CC2)c1 | ? | -22% | 40 | -1% | 0% | -12%
COc1ccccc1/C=C1\CCCC2=C1Nc1nnnn1C2c1ccccc1OC (stereo not given) | ? | ? | ? | 4µM* | -9% | -9%
N/C(=N\OC(=O)Nc1ccccc1)c1ncc([N+](=O)[O-])s1 | 13µM* | -4% | -32 | -22% | ? | ?
CC1CCCN(C(=O)/C(=C/c2ccco2)NC(=O)c2ccccc2)C1 (stereo not given) | 5% | -4% | 2 | -27% | -8% | 11%
O=C(O)c1ccccc1N/C=C\[N+](=O)[O-] | 8% | 7% | -6 | 28µM* | -25% | 1%
CCOP(=O)(OCC)C(C#N)=C1SCN(c2ccc(Cl)cc2)CS1 | 11% | -20% | -6 | ? | ? | -14%
O=C(NC1CCC(O)CC1)c1ccc(-c2ccc(Cl)cc2)o1 (stereo not given) | ? | 27% | -8 | -5% | -11% | -29%
O=C(NCc1cccnc1)c1ccc(COc2ccccc2Br)cc1 | ? | ? | -76* | 2% | i | -21%
COc1cccc(S(=O)(=O)NCc2ccc(C(=O)Nc3ccc(Cl)c(Cl)c3)cc2)c1 | ? | ? | ? | 4% | · | ?
CN(C)N1C(N)=C(C#N)C(c2cccs2)C2=C1CCCC2=O (stereo not given) | 11% | -13% | -16 | -18% | -2% | -10%
CSc1ncc(Cl)c(C(=O)Nc2nc3ccc(F)cc3s2)n1 | · | -7% | 27 | 9% | 0% | -2%
COC(=O)/C=C1\N/C(=N\c2nc(C)cc(C)n2)N(c2ccc(Cl)cc2)C1=O | 14% | -48% | -27 | ? | ? | -14%
Cc1cc(NCCN2CCCCC2)n2c(nc3ccccc32)c1C#N | 7.1µM* | · | · | 0% | · | ·
COc1ccc2c(c1)OCC1=C2CCC2(C)C(=O)CC=C12 (stereo not given) | ? | · | · | 20µM* | · | ·
CC(=O)/C(N=Nc1cc2c(c([N+](=O)[O-])c1C)C(C)(C)CC2(C)C)=C(\C)O | ? | 25µM* | 11 | 5% | -13% | -14%
Nc1c(N(Cc2ccccc2)C(=O)COc2ccc(F)cc2)c(=O)[nH]c(=O)n1Cc1ccccc1 | · | -4% | 5 | -2% | -5% | -22%
